# Data from PubChem BioAssay.
# Where “and” joins values, the source holds several entries; their conditions need not be identical. Identical values can stand only once. Calls of active or inactive are those of the source.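 The calls were made as follows: active = inhibition at or above 50% relative to wild type and mutant plate controls; inactive = inhibition below 50%.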
# Test: loss of swimming-algae plug formation – whole organism, Chlamydomonas reinhardtii, WT vs cilia-less mutant, absorbance, 96-well, primary screen (AID 463189);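 also: 0% = wild type cc124 cells in DMSO and 100% = ciliumless bld1 mutant cells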
# Details: Chlamydomonas reinhardtii gravitaxis, OD600 absorbance, 2 days; at 10 µM; stronger effect = higher value
row,Structure (SMILES),inhibition
1,CN1CC[C@@]2(C)c3cc(O)ccc3N(C)C12 (stereo partly drawn),-1.8% (inactive)
2,CC(=O)OCC1=C(C(=O)[O-])N2C(=O)[C@@H](NC(=O)CCC[C@@H](N)C(=O)[O-])[C@H]2SC1.[Zn+2],3.46% (inactive)
3,O=P(O)(O)C(Cl)(Cl)P(=O)(O)O,8.57% (inactive)
4,CC(N)c1cccc(Cl)c1Cl (stereo not drawn),-4.86% (inactive)
5,CN1CCN(c2ccc3ccccc3n2)CC1,23.3% (inactive)
6,OCc1cnc[nH]1,3.19% (inactive)
7,CCCN1CCC[C@H](c2cccc(O)c2)C1,0.621% (inactive)
8,Clc1cccc(N2CCNCC2)c1,1.7% (inactive)
9,Cn1cnc(CCN)c1,3.08% (inactive)
10,Oc1ccc2c3c1O[C@H]1c4[nH]c5c(c4C[C@@]4(O)[C@@H](C2)N(CC2CC2)CC[C@]314)C[C@@]1(O)[C@H]2Cc3ccc(O)c4c3[C@@]1(CCN2CC1CC1)[C@H]5O4,-0.992% (inactive)
11,CC(C)(C)c1o[nH]c(=O)c1CC(N)C(=O)O (stereo not drawn),0.571% (inactive)
12,C#CCN[C@H](C)Cc1ccccc1,20.4% (inactive)
13,CCN(CC)C(=O)N[C@@H]1C[C@@H]2c3cccc4[nH]cc(c34)C[C@H]2N(C)C1,5.28% (inactive)
14,COc1ccc2c(c[n+](C)c3c4cc5c(cc4ccc23)OCO5)c1OC,47% (inactive)
15,NC(=O)c1ccc(OCC(O)CN2CC=C(c3ccc(F)cc3)CC2)cc1 (stereo not drawn),-9.43% (inactive)
16,CCCCc1ccc(C(=O)O)nc1,-11.3% (inactive)
17,COc1ccccc1N1CCNCC1,6.65% (inactive)
18,Ic1ccccc1CNC1C2CCN(CC2)C1C(c1ccccc1)c1ccccc1 (stereo not drawn),75.8% (active)
19,NC(=NCCC[C@H](N)C(=O)O)N[N+](=O)[O-],2.94% (inactive)

row,Structure (SMILES),inhibition
1,C[N+](C)(C)CC(=O)O,3.38% (inactive)
2,NC(C(=O)O)c1cc(=O)[nH]o1 (stereo not drawn),6.42% (inactive)
3,N#CC(C#N)=Cc1cc(O)c(O)c(O)c1,7.39% (inactive)
4,COc1ccc2c(c1OC)C(=O)O[C@H]2[C@@H]1c2cc3c(cc2CCN1C)OCO3,-6.11% (inactive)
5,CCCN1CCO[C@@H]2c3cc(O)ccc3OC[C@H]21,3.37% (inactive) and -1.05% (inactive)
6,NC(N)=NOCC[C@H](N)C(=O)O,-0.094% (inactive)
7,C#CCOC(=O)C1=CCCN(C)C1,6.87% (inactive)
8,CC1Cc2cc3c(cc2C(c2ccc(N)cc2)=NN1)OCO3 (stereo not drawn),0.595% (inactive)
9,NC(Cc1cc(O)c(O)cc1O)C(=O)O (stereo not drawn),-1.78% (inactive)
10,Nc1ccncc1,14.4% (inactive)
11,CO[C@H]1CC=C2CCN3CCC4=C(CC(=O)OC4)[C@]23C1,0.879% (inactive)
12,C[C@]12N[C@H](Cc3ccccc31)c1ccccc12,-0.308% (inactive)
13,CCCCCCCCC(=O)NCc1ccc(O)c(OC)c1,12.3% (inactive)
14,c1ccc2nc(N3CCNCC3)ccc2c1,4.23% (inactive)
15,COc1cc(C[C@@H](C)N)c(OC)cc1I,-7.2% (inactive)
16,O=C(OC1CCN(CCCl)CC1)C(c1ccccc1)c1ccccc1,-11.2% (inactive)
17,CCCN1CCc2cc(O)cc3c2[C@H]1Cc1ccc(O)c(O)c1-3,0.25% (inactive)
18,Cc1sc2ccccc2c1CC1=NCCN1,20.7% (inactive)
19,C[C@@H]1O[C@@H](O[C@H]2C[C@@H](O)[C@]3(CO)[C@H]4[C@H](O)C[C@]5(C)[C@@H](C6=CC(=O)OC6)CC[C@]5(O)[C@@H]4CC[C@]3(O)C2)[C@H](O)[C@H](O)[C@H]1O,6.79% (inactive)
